{"source": "PubChem BioAssay AID449728", "about": "(The Scripps Research Institute Molecular Screening Center, 2010)", "note": "The campaign covered roughly 330,000 compounds. About 900 (0.27%) were called active.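 The calls were made as follows: active = inhibition above the campaign's mean inhibition across all tested compounds plus 3 SD (cut at about 9.9% in these data); inactive = the rest.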 Only a selection was taken, and actives are over-represented in it overall.", "data": [{"assay": "bacterial viability reduction in E. coli – absorbance, OD600, counter-screen for AddAB inhibitor project, primary screen (AID 449728);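 also: uninfected addAB+ strain grown without phage in ampicillin broth; 0% = DMSO wells and 100% = ciprofloxacin 0.95 µg/ml wells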", "conditions": "E. coli V3065 growth, 18 h, at 11.9 µM, active compounds read high", "values": [{"smiles": "CC[C@H]1OC(=O)[C@H](C)[C@@H](O[C@H]2C[C@@](C)(OC)[C@@H](O)[C@H](C)O2)[C@H](C)[C@@H](O[C@@H]2O[C@H](C)C[C@H](N(C)C)[C@H]2O)[C@](C)(O)C[C@@H](C)[C@@H]2N[C@@H](COCCOC)O[C@H]([C@H]2C)[C@]1(C)O", "inhibition": "39.7% (active)"}, {"smiles": "COc1ccc2c(C(=O)c3ccc(C)cc3)n(CCC(N)=O)[n+]([O-])c2c1", "inhibition": "-1.03% (inactive)"}, {"smiles": "Cc1ccc(NC(=O)CN(C)C(=O)c2ccc(Br)o2)cc1", "inhibition": "0.43% (inactive)"}, {"smiles": "Cc1onc(NC(=O)c2ccc([N+](=O)[O-])o2)c1Br", "inhibition": "6.74% (inactive)"}, {"smiles": "C=CCn1c(SCC(N)=O)nnc1-c1cc2c(s1)CCC(CC)C2", "note": "(stereo unspecified)", "inhibition": "1.3% (inactive)"}, {"smiles": "CC(C)CC(=O)NC(=S)NNC(=O)c1cccc([N+](=O)[O-])c1", "inhibition": "-7.21% (inactive)"}, {"smiles": "Nc1nonc1-n1nnc(C(=O)N/N=C/c2ccccc2O)c1CN1CCCC1", "inhibition": "-0.26% (inactive)"}, {"smiles": "CCc1ccccc1NC(=O)CN(c1ccc(OC)cc1OC)S(=O)(=O)c1ccccc1[N+](=O)[O-]", "inhibition": "-0.37% (inactive)"}, {"smiles": "O=C(Nc1ccc(Br)cn1)c1ccc([N+](=O)[O-])cc1Cl", "inhibition": "2.77% (inactive)"}, {"smiles": "Cc1ccccc1NC(=O)NC1(C(=O)N2CCCC2)CCCCC1", "inhibition": "-1.26% (inactive)"}, {"smiles": "COC(=O)N/N=C/c1c[n+]([O-])c2ccccc2[n+]1[O-]", "inhibition": "93.8% (active)"}, {"smiles": "CCOc1cccc(/C=N/NC(=S)NCCN2CCOCC2)c1O", "inhibition": "0.34% (inactive)"}, {"smiles": "CCOC(=O)N1CCN(Cc2nc3cc(NC(=O)CC)ccc3n2CC)CC1", "inhibition": "-0.18% (inactive)"}, {"smiles": "O=c1ccc2c(-c3ccccc3S(=O)(=O)O)c3ccc(O)c(O)c3oc-2c1O", "inhibition": "20.2% (active)"}, {"smiles": "COC(=O)C1=C(C)N(C)C(=O)NC1c1ccc([N+](=O)[O-])o1", "note": "(stereo unspecified)", "inhibition": "0.52% (inactive)"}, {"smiles": "CCCCOC(=O)CCCc1ccc([N+](=O)[O-])cc1[N+](=O)[O-]", "inhibition": "0.76% (inactive)"}, {"smiles": "CCN1/C(=C\\c2ccc3ccccc3[n+]2CC)Sc2cc(C)ccc21", "inhibition": "15% (active)"}, {"smiles": "O=C(Nc1ccccc1F)C1C2C=CC3(O2)C1C(=O)N(c1cccnc1)C3C(=O)NC1CCCCC1", "note": "(stereo unspecified)", "inhibition": "-0.09% (inactive)"}, {"smiles": "O=C1CCC(=O)N(O)CCCCCNC(=O)CCC(=O)N(O)CCCCCNC(=O)CCC(=O)N(O)CCCCCN1", "inhibition": "29.4% (active)"}, {"smiles": "Cc1ccc(SCc2c(C(=O)N/N=C/c3cccnc3)nnn2-c2nonc2N)cc1", "inhibition": "1.61% (inactive)"}, {"smiles": "CC(C)[C@@H]1COC(c2cccc(C3=N[C@H](C(C)C)CO3)c2)=N1", "inhibition": "-0.25% (inactive)"}, {"smiles": "CCNC(=S)N1CCN(c2ncccn2)CC1", "inhibition": "0.78% (inactive)"}, {"smiles": "CC(=O)N(O)CCCCCNC(=O)CCC(=O)N(O)CCCCCNC(=O)CCC(=O)N(O)CCCCCNC(=O)CCC(=O)O", "inhibition": "25.5% (active)"}, {"smiles": "C=CC1=C(C(=O)O)N2C(=O)[C@@H](NC(=O)/C(=N\\OCC(=O)O)c3csc(N)n3)[C@H]2SC1", "inhibition": "97.5% (active)"}, {"smiles": "O=[N+]([O-])c1ccc(N=Cc2c(O)ccc3ccccc23)cc1", "inhibition": "25% (active)"}, {"smiles": "CC(=O)Nc1ccc(S(=O)(=O)N(CCc2ccccc2)CC(=O)N/N=C/c2ccc(C(=O)O)cc2)cc1", "inhibition": "2.71% (inactive)"}, {"smiles": "O=C(CN1CCN(c2ccccn2)CC1)NC1CCCCC1", "inhibition": "1.09% (inactive)"}, {"smiles": "Brc1ccc(/C=N/N2CCN(C3c4ccccc4-c4ccccc43)CC2)s1", "inhibition": "0.91% (inactive)"}, {"smiles": "COC(=O)C1=C(C)NC2=C(C(=O)c3ccccc32)C1c1ccc(-c2ccc(C(=O)O)cc2)o1", "note": "(stereo unspecified)", "inhibition": "1.44% (inactive)"}, {"smiles": "COc1ccc([C@H]2CC(=O)C=C(/C=C/c3ccccc3)C2)cc1", "inhibition": "-0.71% (inactive)"}, {"smiles": "Cc1nnc(SCC2=C(C(=O)O)N3C(=O)C(NC(=O)Cn4nc(C)c(Cl)c4C)C3SC2)s1", "note": "(stereo unspecified)", "inhibition": "1.18% (inactive)"}, {"smiles": "CCCc1nc(SCC(=O)N2CCCC2)c2c(=O)n(C)c(=O)n(C)c2n1", "inhibition": "0.51% (inactive)"}, {"smiles": "CCCc1nc(N)nc2c1C(=O)CC(C)(C)C2", "inhibition": "0% (inactive)"}, {"smiles": "COC(=O)c1oc2ccc(Br)cc2c1NC(C)=O", "inhibition": "1.03% (inactive)"}, {"smiles": "COc1ccc(OC)c(CCNC(=O)c2nn(C)c3c2CS(=O)(=O)c2ccccc2-3)c1", "inhibition": "0.84% (inactive)"}, {"smiles": "O=C(NCc1ccncc1)C(=O)NCc1ccco1", "inhibition": "-0.95% (inactive)"}, {"smiles": "Oc1ccc2ccccc2c1N=Nc1nccs1", "inhibition": "13.9% (active)"}, {"smiles": "O=C(O)CCCC(=O)Nc1ccc(Oc2cccc(C(F)(F)F)c2)nc1", "inhibition": "1.79% (inactive)"}, {"smiles": "O=C(Nc1cccc2c1N(C(=O)c1ccco1)CCC2)c1ccco1", "inhibition": "0.81% (inactive)"}, {"smiles": "COc1ccc(C(=O)c2oc3ccc(Br)cc3c2NC(C)=O)cc1", "inhibition": "98.8% (active)"}, {"smiles": "COc1cccc(OC)c1C(=O)NC(=S)NCc1ccco1", "inhibition": "1.37% (inactive)"}, {"smiles": "CCOc1ccccc1NC(=O)Cc1cccs1", "inhibition": "1.04% (inactive)"}, {"smiles": "COc1cc(OC)c2c(c1)OC(=O)CC2c1cc(OC)c(OC)c(OC)c1", "note": "(stereo unspecified)", "inhibition": "2.5% (inactive)"}, {"smiles": "CCCn1nc(Oc2nc(NC(C)C)nc(N(C)C)n2)ccc1=O", "inhibition": "-1.48% (inactive)"}, {"smiles": "COc1ccc(C(=O)c2c3ccc([N+](=O)[O-])cc3[n+]([O-])n2CCCN)cc1", "inhibition": "9.95% (active)"}, {"smiles": "N#Cc1c(-c2ccc(F)cc2)cc(C2CC2)nc1SCC(=O)c1cccs1", "inhibition": "-0.26% (inactive)"}, {"smiles": "COc1ccc(C(=O)COC(=O)c2ccc3ccccc3n2)cc1", "inhibition": "0.25% (inactive)"}, {"smiles": "O=C(O)c1cccc(NC(=S)N/N=C/c2c[nH]c3ccccc23)c1", "inhibition": "0.08% (inactive)"}, {"smiles": "COCCn1c(SCC(=O)Nc2cc(OC)ccc2OC)nc2c(c1=O)SC(C)C2", "note": "(stereo unspecified)", "inhibition": "-0.66% (inactive)"}, {"smiles": "CC1CC(C)CN(CCOc2cccc3ccccc23)C1", "note": "(stereo unspecified)", "inhibition": "0.17% (inactive)"}, {"smiles": "Cc1ccc(-n2c(C)nnc2SCC(=O)NC2CC2)cc1", "inhibition": "0.84% (inactive)"}, {"smiles": "CCCc1nnc(SCC(=O)Nc2ccc(C(=O)OCC)cc2)o1", "inhibition": "-1.1% (inactive)"}, {"smiles": "O=C1CN(C(=O)COC(=O)c2cnc(Cl)c(Cl)c2)c2ccccc2N1", "inhibition": "1.7% (inactive)"}, {"smiles": "CCCCCOc1ccc(CSC2=NCCN2)cc1[N+](=O)[O-]", "inhibition": "0.17% (inactive)"}, {"smiles": "COc1cccc(-c2sc3ccc(OC)cc3c2-c2ccc(OCCN3CCCCC3)cc2)c1", "inhibition": "-0.53% (inactive)"}, {"smiles": "C=CCN(Cc1nc(-c2cc(OC)c3c(c2)OCO3)oc1C)C1CCS(=O)(=O)C1", "note": "(stereo unspecified)", "inhibition": "-0.09% (inactive)"}]}]}
